The values below come from publication PMC4336329 (PLoS ONE, 2015).

The whole screen tested about 310,000 compounds, of which about 14,000 (4.5%) showed an effect of 50% or more. The effect is printed as a negative number. This excerpt belongs to a sample that is enriched for strong results.
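Note: peak tail current of the secondary pulse compared with the same well before compound.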

The target in this experiment is human ether-à-go-go-related gene (hERG) potassium channel (human, UniProt Q12809). As to the kind of experiment: primary screen, population patch clamp on CHO cells stably expressing hERG; higher = less effect of the substance.
Sequence of human ether-à-go-go-related gene (hERG) potassium channel (Q12809 whole entry, looked up): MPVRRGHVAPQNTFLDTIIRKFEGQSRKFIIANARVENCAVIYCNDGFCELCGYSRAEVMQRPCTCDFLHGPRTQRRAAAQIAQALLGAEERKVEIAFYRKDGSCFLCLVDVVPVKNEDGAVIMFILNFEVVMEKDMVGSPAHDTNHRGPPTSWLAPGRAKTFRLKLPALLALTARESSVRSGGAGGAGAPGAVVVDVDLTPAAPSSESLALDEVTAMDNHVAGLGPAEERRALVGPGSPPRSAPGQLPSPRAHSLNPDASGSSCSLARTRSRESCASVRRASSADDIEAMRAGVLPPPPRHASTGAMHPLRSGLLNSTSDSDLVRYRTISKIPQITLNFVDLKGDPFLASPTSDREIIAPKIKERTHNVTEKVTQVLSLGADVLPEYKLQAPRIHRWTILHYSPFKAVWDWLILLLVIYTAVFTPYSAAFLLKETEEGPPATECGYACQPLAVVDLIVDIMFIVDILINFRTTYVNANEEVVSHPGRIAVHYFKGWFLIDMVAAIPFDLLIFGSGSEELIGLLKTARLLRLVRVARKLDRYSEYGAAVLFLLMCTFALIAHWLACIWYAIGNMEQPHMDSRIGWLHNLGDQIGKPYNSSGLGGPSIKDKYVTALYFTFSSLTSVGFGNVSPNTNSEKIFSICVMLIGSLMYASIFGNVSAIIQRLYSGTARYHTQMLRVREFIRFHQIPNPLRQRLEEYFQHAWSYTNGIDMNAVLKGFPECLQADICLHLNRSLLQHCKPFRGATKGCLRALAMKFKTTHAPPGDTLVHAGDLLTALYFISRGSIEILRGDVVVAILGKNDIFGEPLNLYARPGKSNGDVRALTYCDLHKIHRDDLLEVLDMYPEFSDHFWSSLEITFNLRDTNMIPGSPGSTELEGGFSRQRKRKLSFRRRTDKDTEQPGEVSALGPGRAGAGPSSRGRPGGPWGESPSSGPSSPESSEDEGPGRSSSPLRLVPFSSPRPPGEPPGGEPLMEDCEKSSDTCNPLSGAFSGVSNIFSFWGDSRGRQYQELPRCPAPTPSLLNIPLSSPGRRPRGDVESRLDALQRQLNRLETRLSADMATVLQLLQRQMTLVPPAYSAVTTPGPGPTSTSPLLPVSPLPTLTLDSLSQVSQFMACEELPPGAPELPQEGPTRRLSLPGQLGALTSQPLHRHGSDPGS
On to `Cc1scc(C(=O)N/N=C/c2ccco2)c1C`, for which the “hERG current change (%, negative = inhibition) at 10uM” value is 2.52%.

As for `O=S(=O)(Nc1ccccc1O)c1cccc2cccnc12`, the “hERG current change (%, negative = inhibition) at 10uM” value amounted to 8.14%. In the case of `CCNc1nc(NCC)n2c(SCc3ccc(F)cc3)nnc2n1` it was -20.1%. In the case of `O=C(CN(Cc1ccc(Br)cc1)S(=O)(=O)c1ccccc1)NCc1ccccn1`, the “hERG current change (%, negative = inhibition) at 10uM” value is -42%.

With `COc1cc(C(=O)Nc2cc(C(F)(F)F)ccc2N2CCOCC2)ccc1O`, the “hERG current change (%, negative = inhibition) at 10uM” value came out at -26.6%. In the case of `O=C(c1ccco1)N1CCN(C(=O)c2ccc(-c3ccccc3Cl)o2)CC1` it was -67.6%; in that of `CCOc1c2ccc(C(=O)NCc3ccco3)cc2nn1CCOC`, -0.63%.

For the compound `CCC(C)NC(=O)N[C@@H](Cc1ccccc1)C(=O)O` (some centres unmarked), the “hERG current change (%, negative = inhibition) at 10uM” value was found to be -1.98%. In the case of `CCOc1ccc(-c2cnc3n2CCC3)cc1.Cl` it was -18.3%. On to `O=C(CCNC(=O)c1ccc([N+](=O)[O-])cc1)Nc1ccccc1N1CCOCC1`, for which the “hERG current change (%, negative = inhibition) at 10uM” value is -64.3%. `CCOc1ccc(CN2CCN(Cc3ccc4cc(F)ccc4n3)CC2CCO)cc1` (centres unmarked): the “hERG current change (%, negative = inhibition) at 10uM” value was -75.7%. Take `O=S(NC1CCCCC1)C12CC3CC(CC(C3)C1)C2` (centres unmarked): the “hERG current change (%, negative = inhibition) at 10uM” value stood at -12.4%.

Consider `COc1ccc(NC(=O)CNc2cc(S(=O)(=O)N3CCOCC3)ccc2NCC2CCCO2)cc1` (centres unmarked), for which the “hERG current change (%, negative = inhibition) at 10uM” value came out at -18.3%. Regarding `O=C(Cc1ccsc1)NNC(=O)c1ccc(F)cc1`, the “hERG current change (%, negative = inhibition) at 10uM” value is listed as -18.8%. The same measure for `CC1CCc2cc(F)cc3c(O)c(C(=O)NCCN(C)C)c(=O)n1c23.Cl` (centres unmarked): -1%. On to `Cc1cc(Nc2c(C)n(C)n(-c3ccccc3)c2=O)n2c(nc3cc(F)c(F)cc32)c1C#N`, for which the “hERG current change (%, negative = inhibition) at 10uM” value is reported as 19.2%.

For `Cc1cc(C)n(CCc2nc(-c3cccs3)cs2)n1`, the “hERG current change (%, negative = inhibition) at 10uM” value is 3.48%.

On to `C/C(=C\C(=O)c1sccc1Cl)N(C)C`, for which the “hERG current change (%, negative = inhibition) at 10uM” value was 0.12%. In the case of `Clc1ccc(CSc2nncn2-c2ccccn2)cc1` it was -28.7%. For the compound `CCOc1ccc(N2CCc3c(C)nc(SC)nc32)cc1`, the “hERG current change (%, negative = inhibition) at 10uM” value is given as -2.26%. With `Brc1ccc(-n2cccc2/C=N/n2cnnc2)cc1`, the “hERG current change (%, negative = inhibition) at 10uM” value was -25.1%. In the case of `Cc1cc(C(=O)NCCN2C(=O)S/C(=C\c3cccs3)C2=O)ccc1[N+](=O)[O-]`, the “hERG current change (%, negative = inhibition) at 10uM” value turned out to be -1.91%. The same measure for `Cc1ccc(C2=NS(=O)(=O)N(C)C(C(=O)NCc3cccs3)=C2)cc1`: -8.57%; for `O=C(NCCCn1ccnc1)c1noc2c1CCCC2`: -41.8%; for `Cc1c(NC(=O)C(c2ccccc2)c2ccccc2)cccc1C(=O)O`: 16%. In the case of `Cn1c(SCc2nnc(-c3ccc(F)cc3)o2)nnc1C1COc2ccccc2O1` (centres unmarked) it was -60.9%.

With `Cc1ccnc(OC(C(=O)O)C(OCCc2ccccc2)(c2ccccc2)c2ccccc2)n1` (centres unmarked), the “hERG current change (%, negative = inhibition) at 10uM” value is 23.2%. The same measure for `C/C(=N\N=C1\NC(=O)C(CC(=O)Nc2ccc(Cl)cc2)S1)c1ccco1` (centres unmarked): 13%. Take `Cc1ccc(C)c(OCc2cc(C(=O)N3C[C@@H](C)O[C@@H](C)C3)no2)c1`: the “hERG current change (%, negative = inhibition) at 10uM” value is listed as 4.95%. Turning to `Cc1ccc2c(c1)C1CN(C)CCC1N2C(=O)COc1ccc(N(C)C(=O)c2ccccc2)cc1` (centres unmarked), the “hERG current change (%, negative = inhibition) at 10uM” value was -11.6%. As for `C=CCN(c1ccccc1C(=O)NCC(=O)O)S(=O)(=O)c1ccccc1C`, the “hERG current change (%, negative = inhibition) at 10uM” value is 24.7%. The same measure for `COc1ccc(S(=O)(=O)NCC2CCCN(Cc3ccc(O)cc3)C2)cc1` (centres unmarked): -59.2%; for `Cc1ccc(NC(=O)c2cccs2)cc1S(=O)(=O)Nc1cccc(Cl)c1`: 8.25%.

For the compound `Cc1[nH]c2ccccc2c1C(=O)/C=C/c1ccccc1`, the “hERG current change (%, negative = inhibition) at 10uM” value is 8.96%. The same measure for `O=C(Cc1ccc([N+](=O)[O-])cc1)Nc1ccc2c(c1)OCO2`: -13.9%; for `COc1ccc(Cl)cc1NS(=O)(=O)c1cccc(C(=O)NCC(C)(C)N2CCOCC2)c1`: -12.6%. Regarding `Cc1ccc(S(=O)(=O)N2CCCCC2)cc1C(=O)NCCCN1CCOCC1`, the “hERG current change (%, negative = inhibition) at 10uM” value is 16.7%.

On to `CC(C)OCC1CC(CC(=O)Nc2ccc([N+](=O)[O-])cc2)C(=O)O1` (centres unmarked), for which the “hERG current change (%, negative = inhibition) at 10uM” value is listed as -34.1%. The same measure for `Cc1nonc1OCC(C)(COc1nonc1C)NC(=O)c1ccc(Cl)cc1`: -61.1%; for `O=C(CSc1ccc(F)cc1)N1CCC(c2nc3ccccc3s2)CC1`: -67.1%. The same measure for `CNC(=O)COC(=O)c1cccnc1SC`: 3.53%. Take `COC(=O)C1=C(N)Oc2cc(N(C)C)ccc2C1c1ccccc1OC` (centres unmarked): the “hERG current change (%, negative = inhibition) at 10uM” value was -84.3%.

Consider `Cc1cc(C)c2c(CN3CCCCC3)cc(=O)oc2c1`, for which the “hERG current change (%, negative = inhibition) at 10uM” value is 10.7%. Turning to `COCCNC(=O)c1cccc(OC2CCN(Cc3ccc(C(C)C)cc3)CC2)c1`, the “hERG current change (%, negative = inhibition) at 10uM” value was -70.7%.
